About 83,000 compounds went through this panel and 20% of them were active in at least one assay; those are over-represented in the sample as a whole.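 How to read the values: 0–100, growth inhibition (40 = 60% inhibited); 0, no net growth; -100 to 0, cell death (-40 = 40% of starting cells died; -100 = all dead).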 Values without a mark were called inactive. Activity calls are given as the source filed them. The calls were made as follows: active = growth percent below 10; inactive = the rest.
Legend:
Assay in all cases: NCI-60 one-dose screen, 48 h (100 = growth as untreated, 0 = no growth, -100 = all killed)
Conditions in all cases: 10 µM unless noted
[1] = test system: T-47D breast
[2] = test system: BT-549 breast
[3] = test system: MDA-MB-435 melanoma
[4] = test system: SW-620 colon
[5] = test system: MCF7 breast
[6] = test system: HCT-116 colon
[7] = test system: HCC-2998 colon
[8] = test system: KM12 colon

O=S=Nc1ccc([N+](=O)[O-])cc1
growth [1]: 76.2%
growth [2]: 91.8%
growth [3]: 95.5%
growth [4]: 93.4%
growth [5]: 95.7%
growth [6]: 94%
growth [7]: 93.5%
growth [8]: 81.6%

NC(CC(N)C(=O)O)C(=O)O (centres undefined)
growth [1]: 92.9%
growth [2]: 105%
growth [3]: 103%
growth [4]: 104%
growth [5]: 98.7%
growth [6]: 102%
growth [7]: 99.3%
growth [8]: 113%

CCN(Cc1ccc(CN(CC)C(=O)C(Br)Br)cc1)C(=O)C(Br)Br
growth [1]: 27.9%
growth [2]: 36%
growth [3]: 22.3%
growth [4]: 21.6%
growth [5]: 24.4%
growth [6]: -21% (active)
growth [7]: 18.8%
growth [8]: 4.49% (active)

CCN(CC)CCSc1c2ccc(Cl)cc2nc2ccc(OC)cc12
growth [1]: -39.9% (active)
growth [2]: 107%
growth [3]: 109%
growth [4]: 4.29% (active)
growth [5]: 33.8%
growth [6]: 50.3%
growth [7]: 97.3%
growth [8]: 99.1%

CCn1cc(C2NC(=O)c3cc(F)ccc3N2)c2cccc(Cl)c21 (centres undefined)
growth [1]: 58.3%
growth [2]: 26.9%
growth [3]: -31.7% (active)
growth [4]: 20.8%
growth [5]: 15.5%
growth [6]: 8.12% (active)
growth [7]: 7.64% (active)
growth [8]: 19.2%

O=S(=O)(O)CCl
growth [1]: 97.2%
growth [2]: 100%
growth [3]: 108%
growth [4]: 103%
growth [5]: 103%
growth [6]: 103%
growth [7]: 98.9%
growth [8]: 105%

Cc1cc(Nc2nc(-c3ccc(F)cc3)nc3ccccc23)n[nH]1
growth [1]: 29.3%
growth [2]: 72.9%
growth [3]: 31.2%
growth [4]: 48.8%
growth [5]: 23.8%
growth [6]: 28.5%
growth [7]: 67.3%
growth [8]: 14.8%

O=C(CN1CCN(c2cc3c(cc2F)c(=O)c(C(=O)O)cn3C2CC2)CC1)Nc1ccc(C(=O)/C=C/c2ccc(Cl)cc2)cc1
growth [1]: 106%
growth [2]: 91.1%
growth [3]: 101%
growth [4]: 111%
growth [5]: 91.7%
growth [6]: 41.3%
growth [7]: 103%
growth [8]: 120%

COc1cc(NS(C)(=O)=O)ccc1Nc1c2ccc([N+](=O)[O-])cc2nc2c(C)cccc12
growth [1]: 1.78% (active)
growth [2]: 27%
growth [3]: 27.2%
growth [4]: 18.8%
growth [5]: 15.6%
growth [6]: 22.9%
growth [7]: -1.86% (active)
growth [8]: -29.1% (active)

CCOP(=O)(CCN1CCN(CCCCCOc2cc3c(cc2OC)C(=O)N2CCC[C@H]2C=N3)CC1)OCC
growth [1]: 46%
growth [2]: 52.5%
growth [3]: 93.7%
growth [4]: 63.5%
growth [5]: 35.9%
growth [6]: 80.1%
growth [7]: 80.8%
growth [8]: 111%

Cc1ccc(-c2csc3nc(C)c(CCCl)c(=O)n23)cc1
growth [1]: 76.7%
growth [2]: 119%
growth [3]: 97.3%
growth [4]: 99.2%
growth [5]: 78.3%
growth [6]: 89.4%
growth [7]: 109%
growth [8]: 103%

COc1ccc(S(=O)(=O)NCCNc2nccc(-c3c(-c4ccccc4)nc4sccn34)n2)cc1
growth [1]: 10.9%
growth [2]: 34.7%
growth [3]: 11.2%
growth [4]: 36.5%
growth [5]: 4.01% (active)
growth [6]: 9.81% (active)
growth [7]: 60.7%
growth [8]: 9.45% (active)

COc1cc(Br)c(OC)cc1Br
growth [1]: 82%
growth [2]: 97.7%
growth [3]: 105%
growth [4]: 94.7%
growth [5]: 63.1%
growth [6]: 91.5%
growth [7]: 99.6%
growth [8]: 76.3%

O=C1CCC/C=C\C[C@H]2C=CC(=O)/C2=C/C[C@H](C/C=C\CC(F)(F)F)O1
growth [1]: 6.6% (active)
growth [2]: -18% (active)
growth [3]: -22.8% (active)
growth [4]: -15.7% (active)
growth [5]: 6.19% (active)
growth [6]: -51.4% (active)
growth [7]: -83.7% (active)
growth [8]: -71.3% (active)

O=C(Cc1n[nH]c(=O)c2ccccc12)OCc1c(Cl)cccc1Cl
growth [1]: 100%
growth [2]: 138%
growth [3]: 84.7%
growth [4]: 86.9%
growth [5]: 69.9%
growth [6]: 49.9%
growth [7]: 70.8%
growth [8]: 66.1%

CC1=NN2C(=NC3=C(CCC/C3=C\c3ccc(Cl)cc3)C2c2ccc(Cl)cc2)S1 (centres undefined)
growth [1]: 89.1%
growth [2]: 97.9%
growth [3]: 45.8%
growth [4]: 97.3%
growth [5]: 24.2%
growth [6]: -37.2% (active)
growth [7]: 80.6%
growth [8]: 77.2%

CCCCCCC[C@@H](O)CC(=O)N[C@H](CCCCN)C(=O)N[C@H](Cc1c[nH]c2ccccc12)C(=O)NC(CCCCN)C(=O)N[C@H](CC(C)C)C(=O)N[C@H](Cc1ccccc1)C(=O)N[C@H](CCCCN)C(=O)N[C@H](CCCCN)C(=O)N[C@H](CC(C)C)C(=O)N1CCCC1C(=O)N[C@H](CCCCN)C(=O)N[C@H](Cc1ccccc1)C(=O)N[C@H](CC(C)C)C(=O)N[C@H](Cc1c[nH]cn1)C(=O)N[C@H](CC(C)C)C(=O)N[C@H](C)C(=O)N[C@H](CCCCN)C(=O)N[C@H](CCCCN)C(=O)N[C@H](Cc1ccccc1)C(=O)O (some centres undefined)
growth [1]: -39.9% (active)
growth [2]: -43% (active)
growth [3]: -38.7% (active)
growth [4]: -52.2% (active)
growth [5]: -23.8% (active)
growth [6]: -35.7% (active)
growth [7]: -49.2% (active)
growth [8]: -63% (active)

O=C(CNC1CCCCC1)Nc1ccc(-c2nc3ccccc3s2)cc1
growth [1]: 69.1%
growth [2]: 87.6%
growth [3]: 90.4%
growth [4]: 100%
growth [5]: 28%
growth [6]: 77%
growth [7]: 87.3%
growth [8]: 83.9%

NC(N)=NC(N)=Nc1ccccc1-c1ccccc1
growth [1]: 108%
growth [2]: 131%
growth [3]: 103%
growth [4]: 107%
growth [5]: 110%
growth [6]: 102%
growth [7]: 105%
growth [8]: 107%

Clc1ccc2c(c1)NC1(CCSc3ccccc31)n1nccc1-2 (centres undefined)
growth [1]: 101%
growth [2]: 97.4%
growth [3]: 110%
growth [4]: 102%
growth [5]: 102%
growth [6]: 89.4%
growth [7]: 97.3%
growth [8]: 102%

COc1cc(/C=C2\CCCC3=C2NC(C)=NC3c2cc(OC)c(OC)c(OC)c2)cc(OC)c1OC (centres undefined)
growth [1]: 79.2%
growth [2]: 2.96% (active)
growth [3]: 5.2% (active)
growth [4]: -8.03% (active)
growth [5]: 23%
growth [6]: -78.2% (active)
growth [7]: 11.9%
growth [8]: 2.95% (active)

COc1cccc(/C=C/C(=O)c2sc(Nc3ccc(O)cc3)nc2C)c1
growth [1]: 90.8%
growth [2]: 14.6%
growth [3]: 88.4%
growth [4]: 110%
growth [5]: 72.2%
growth [6]: 87.4%
growth [7]: 105%
growth [8]: 78.4%

Cc1cc(C)c2c(=O)[nH]c(SCC(=O)Nc3cccc(S(=O)(=O)N(C)C)c3)nc2n1
growth [1]: 92.4%
growth [2]: 103%
growth [3]: 105%
growth [4]: 105%
growth [5]: 97.4%
growth [6]: 97.1%
growth [7]: 106%
growth [8]: 112%

COc1c(NC[C@H]2OC(O)[C@H](O)[C@@H](O)[C@@H]2O)c(=O)c1=O (some centres undefined)
growth [1]: 95.3%
growth [2]: 112%
growth [3]: 98%
growth [4]: 101%
growth [5]: 103%
growth [6]: 100%
growth [7]: 97.9%
growth [8]: 111%

CC(C)CCC[C@@H](C)[C@H]1CC[C@H]2[C@@H]3CC[C@H]4C/C(=N/O)CC[C@]4(C)[C@H]3CC[C@]12C
growth [1]: 103%
growth [2]: 108%
growth [3]: 103%
growth [4]: 97.9%
growth [5]: 103%
growth [6]: 109%
growth [7]: 86.3%
growth [8]: 108%

C[C@]12CC[C@@H]3c4cc(O)c(O)cc4CC[C@H]3[C@@H]1CC[C@@H]2O
growth [1]: 30.4%
growth [2]: 37.7%
growth [3]: -45% (active)
growth [4]: 30.7%
growth [5]: 17.8%
growth [6]: 37.9%
growth [7]: 91.4%
growth [8]: 74.5%

COc1cc2nc(SCc3cc(OC)c(OC)c(OC)c3)n(Cc3ccccc3)c(=O)c2cc1OC
growth [1]: 35.9%
growth [2]: 16.8%
growth [3]: -20.3% (active)
growth [4]: 33.5%
growth [5]: 10.1%
growth [6]: 14.7%
growth [7]: 40.9%
growth [8]: 15.4%

Cn1c(-c2nonc2NC(=O)c2ccc(F)cc2)nc2ccccc21
growth [1]: 96.5%
growth [2]: 109%
growth [3]: 107%
growth [4]: 105%
growth [5]: 89.1%
growth [6]: 106%
growth [7]: 100%
growth [8]: 103%

— PubChem BioAssay (NCI)
